Experimental data: article PMC4336329 (PLoS ONE, 2015)
Out of some 310,000 compounds screened, about 14,000 (4.5%) showed an effect of 50% or more. The effect is printed as a negative number. For the sample, strong results were picked, then their nearest neighbours and some compounds at random.

Target: human ether-à-go-go-related gene (hERG) potassium channel (human, UniProt Q12809)
Test: primary screen, population patch clamp on CHO cells stably expressing hERG; higher = less effect of the substance
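Note: peak tail current of the secondary pulse compared with the same well before compound.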

Sequence of human ether-à-go-go-related gene (hERG) potassium channel (Q12809 whole entry, looked up): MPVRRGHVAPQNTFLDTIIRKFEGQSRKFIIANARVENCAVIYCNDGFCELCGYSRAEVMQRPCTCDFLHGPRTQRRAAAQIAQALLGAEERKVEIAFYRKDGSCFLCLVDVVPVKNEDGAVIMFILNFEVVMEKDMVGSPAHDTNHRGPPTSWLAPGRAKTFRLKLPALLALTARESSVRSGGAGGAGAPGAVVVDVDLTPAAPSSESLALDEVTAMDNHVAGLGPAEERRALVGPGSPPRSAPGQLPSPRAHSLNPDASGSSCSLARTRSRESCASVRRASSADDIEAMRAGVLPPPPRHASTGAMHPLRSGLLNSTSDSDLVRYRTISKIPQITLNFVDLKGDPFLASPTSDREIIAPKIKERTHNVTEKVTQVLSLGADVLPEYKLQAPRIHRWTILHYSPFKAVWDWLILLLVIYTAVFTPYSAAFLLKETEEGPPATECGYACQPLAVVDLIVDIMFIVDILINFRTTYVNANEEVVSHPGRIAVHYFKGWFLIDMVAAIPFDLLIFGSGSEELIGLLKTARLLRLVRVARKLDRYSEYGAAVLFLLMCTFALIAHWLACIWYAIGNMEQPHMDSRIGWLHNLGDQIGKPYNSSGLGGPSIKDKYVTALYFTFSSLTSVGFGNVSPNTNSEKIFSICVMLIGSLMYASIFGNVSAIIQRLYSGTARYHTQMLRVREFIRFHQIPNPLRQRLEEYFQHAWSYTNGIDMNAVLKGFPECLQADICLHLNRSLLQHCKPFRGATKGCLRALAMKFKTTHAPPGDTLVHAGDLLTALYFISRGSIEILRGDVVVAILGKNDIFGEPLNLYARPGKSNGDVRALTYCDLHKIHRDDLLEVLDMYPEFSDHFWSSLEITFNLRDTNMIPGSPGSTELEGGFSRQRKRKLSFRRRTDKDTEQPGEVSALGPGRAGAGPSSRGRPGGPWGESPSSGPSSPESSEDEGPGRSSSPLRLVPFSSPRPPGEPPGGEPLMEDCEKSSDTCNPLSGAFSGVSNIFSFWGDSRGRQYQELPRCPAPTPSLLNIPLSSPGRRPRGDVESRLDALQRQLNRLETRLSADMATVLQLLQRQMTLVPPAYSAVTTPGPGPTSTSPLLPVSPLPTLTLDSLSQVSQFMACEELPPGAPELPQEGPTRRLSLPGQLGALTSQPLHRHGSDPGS

Structure (SMILES) | hERG current change (%, negative = inhibition) at 10uM
Cc1sc2ncnc(Sc3nnnn3-c3ccc(Cl)cc3)c2c1C | 11.2%
CCOC(=O)c1sc2nc(CSc3ccccc3)nc(N3CCC(C(N)=O)CC3)c2c1C | 17.5%
CCC(C)NCCCOc1ccc([N+](=O)[O-])cc1.O=C(O)C(=O)O (centres unmarked) | -74.7%
NC(=O)c1oc2ccc(Cl)cc2c1NC(=O)CN1CCOCC1 | -9.08%
COc1ccc(/C=N\N=C(N)N)cc1.O=[N+]([O-])O | -1.01%
COc1cc(CNCCc2c[nH]c3ccccc23)ccc1OCc1ccccc1F.Cl | -52%
CCOC(=O)c1ccc2c(c1)nc(COc1ccc3ccccc3c1)n2CC | 3.73%
COCCCn1c(=N)c(C(=O)NCC2CCCO2)cc2c(=O)n3ccccc3nc21 (centres unmarked) | -64.3%
Fc1ccc(Cn2nnnc2C(c2cccs2)N2CCCCCC2)cc1 (centres unmarked) | -11.2%
COCCNC(=S)N1CCC(c2nc(-c3ccc(N(C)C)cc3)no2)CC1 | -12.9%
Cc1c(C)n2c3c(cccc13)CC2 | -0.781%
O=C(c1ccc(S(=O)(=O)N2CCCCCC2)cc1)N1CCN(Cc2ccccc2)CC1 | -19.5%
O=C(NC1CCCN(c2ccc(C(F)(F)F)cn2)C1)c1ccnc(Cl)c1 (centres unmarked) | -55.5%
Cc1ccc(Cc2cnc(N3C(=N)SC(c4ccccc4)C3=O)s2)cc1 (centres unmarked) | 3.87%
OC1(c2ccc(Cl)cc2)CCN(Cc2cn[nH]c2-c2ccccc2)CC1 | -77.7%
Cc1ccc(NC(=O)N2CCC(C(=O)NCc3ccc(F)cc3)CC2)cc1 | -52.2%
COc1cc(C(C)=O)ccc1OCC(O)CN1CCN(c2ccc(C)c(C)c2)CC1 (centres unmarked) | -39.6%
CCc1ccc2[nH]c(=O)c(CN(CCCN3CCOCC3)C(=O)Nc3ccccc3)cc2c1 | -54.2%
O=S(=O)(Nc1ccccn1)c1ccc(Cl)c2ccccc12 | 19.5%
COc1ccc(F)cc1C(=O)C1CCCN(Cc2ccc3c(c2)OCCO3)C1 (centres unmarked) | -54.3%
CN(C)C1=NC[C@H](Cc2ccccc2)N1CCCC1CCCC1 | -71.2%
Cc1ccc(NC(=O)CN(C)C(=O)COC(=O)COc2ccc(C#N)cc2)cc1 | -24.2%
CCCNC(=S)N1CCC(C(=O)c2ccc(F)cc2)CC1 | -8.84%

Structure (SMILES) | hERG current change (%, negative = inhibition) at 10uM
CNCCCC1c2ccccc2C=Cc2ccccc21.Cl | 13.2%
Cc1ccc(C)c(CN2CCC(CNC(=O)Nc3cccc(Cl)c3C)CC2)c1 | -43.1%
CCOC(=O)c1c(C)n(C)c2ccc(O)c(CN(CC)CC)c12.Cl | -20%
O=C(c1ccco1)N1CCCC(c2nc3c(nnn3Cc3cccc(Cl)c3)c(=O)[nH]2)C1 (centres unmarked) | -54.5%
Cc1c(C(=O)NCC(C)C)sc2nc(-c3ccc(F)cc3)cn12 | -5.46%
O=[N+]([O-])c1cccn2cc(-c3ccc(Br)cc3)nc12 | -2.94%
CCn1nnnc1SCC(=O)N1CCN(c2ccccc2)CC1 | -10.4%
O=c1[nH]c2cc3c(cc2cc1CN(Cc1cccnc1)Cc1nnnn1Cc1ccco1)OCCO3 | -4.69%
CC(=O)c1cccc(NC(=O)COC(=O)c2ccccn2)c1 | 5.33%
CCCCCOP(=O)(OCCCCC)C1(NS(=O)(=O)c2ccccc2)C=CC(=O)c2ccccc21 (centres unmarked) | 9.76%
CCn1c(=O)cc(SCC(=O)NCCN2CCN(Cc3ccccc3)CC2)c2ccccc21 | -49.4%
O=C(CSc1nc(O)c(C2CCCCC2)c(=O)[nH]1)Nc1ccc(F)cc1 | 22.4%
COc1ccccc1CN1CCCC(C(=O)c2ccccc2SC)C1 (centres unmarked) | -71.1%
COc1cccc2c1OCC(CN1CCN(C3CCCCC3)C(CCO)C1)=C2 (centres unmarked) | -17%
O=C(N/N=C/c1ccc([N+](=O)[O-])o1)c1cc(-c2ccncc2)nc2ccccc12 | -62.9%
OCCC1CN(CC2CC2)CCN1Cc1ccc(F)c(F)c1 (centres unmarked) | -25.5%
CCC(=O)N(CC)c1nc(-c2cc(OC)ccc2OC)cs1 | 15%
CCn1c(SCC(=O)Nc2ccc(C(=O)OC)cc2)nnc1-c1cccs1 | -10.7%
CCC(=O)c1ccc2ncccc2c1 | 12.2%
CCCCCCCNC(=O)CC(NS(=O)(=O)c1ccc(NC(C)=O)cc1)C(C)C (centres unmarked) | 3.19%
CC[n+]1c(/C=C/c2ccc(N(C)C)cc2)ccc2ccccc21.[I-] | -72.9%
CC(C)=CCOc1ccc2c(C)c(CC(=O)N3C[C@H]4C[C@@H](C3)c3cccc(=O)n3C4)c(=O)oc2c1C | -57.3%
CN(C)S(=O)(=O)N(CC(=O)Nc1ccc2ccccc2c1)c1ccccc1 | 8.45%

Structure (SMILES) | hERG current change (%, negative = inhibition) at 10uM
CCn1c(N2CCN(S(=O)(=O)c3ccccc3C(F)(F)F)CC2)nc2ccccc21.Cl | -39.6%
O=[N+]([O-])c1cc(CN2CCCC2)ccc1Sc1ccc(Cl)cc1 | -93.8%
Cc1ccccc1NC(=S)NCC1CCN(C(C)c2ccccc2)C1 (centres unmarked) | 6.64%
CCOC(=O)c1ccc2ncc(C(=O)OCC)c(NCc3ccco3)c2c1 | -24.7%
CCCCn1c(SC(C)C(N)=O)nc2cc(C(=O)OC)ccc2c1=O (centres unmarked) | -1.48%
NC(=O)c1ccc(NC(=O)CN2CCN(Cc3ccccc3)CC2)cc1 | -0.874%
COc1ccc2nc(SCC(=O)NCCc3ccccc3)[nH]c2c1 | -21.6%
O=C1CC2(CCCCCC2)Oc2ccc(Cl)cc21 | 9.01%
COc1ccccc1N1CCN(C(=O)c2cc3cc(F)ccc3[nH]2)CC1 | 15.8%
CCCNC(=O)C1(CC2CC(c3ccccc3)=NO2)CCNCC1 (centres unmarked) | 23.5%
Cc1nn(S(=O)(=O)N2CCOCC2)c(C)c1Br | -0.162%
CCN(CC)CCN(C(=O)c1ccccc1OC)c1nc2ccc(F)cc2s1.Cl | -68.3%
CSCC(C)N1CCC(CCC(=O)NC2CC2)CC1 (centres unmarked) | -18.1%
CCOC(=O)c1ccccc1NC(=O)COC(=O)CN1C(=O)C2CC=CCC2C1=O (centres unmarked) | -2.8%
COc1ccc(OCC(=O)OCC(=O)NCc2ccco2)cc1 | -4.81%
OCCCc1nc2ccccc2n1CCOc1ccccc1 | -5.7%
CSc1ccc(CN(C)Cc2nc3cc(C(F)(F)F)ccc3c(=O)[nH]2)cc1 | 12.9%
Cc1ccc(CC(=O)N2CCN(c3cccc(C(F)(F)F)c3)CC2)cc1 | -9.64%
COc1ccccc1OCC(O)CO (centres unmarked) | 12.4%
CC(=O)NNc1nc(-c2ccccc2)c2cc(Br)ccc2n1 | 5.01%
COc1ccc(Nc2nc(N)nc(CSC(=S)N3CCN(c4ccccc4)CC3)n2)cc1 | 14.1%
Cc1nc2c(C)cccn2c(=O)c1NC(=O)COc1ccccc1 | -12.1%
COc1cc(C(=O)NCCN2CCOCC2)cc(OC)c1OC | 8.25%

Structure (SMILES) | hERG current change (%, negative = inhibition) at 10uM
CCCCN(CC)S(=O)(=O)c1ccc(C(=O)N(CCCN(C)C)c2nc3cc(C)cc(C)c3s2)cc1.Cl | -73%
COc1ccccc1NC(=S)NCC1CCCO1 (centres unmarked) | 8.94%
COc1cccc(CNC(=O)CCC2CCCN(C(=O)c3ccc(OC)c(F)c3)C2)c1 (centres unmarked) | -9.79%
Cc1ccc2c(c1)nnn2C1CCN(CC(=O)N(c2ccccc2)c2ccccc2)CC1 | 11.4%
CCC(C#CCN1CCCCC1)(CC)OCCC#N | 2.57%
COCCNC(=O)CSc1nc2ccc(N3CCOCC3)cc2c(=O)n1Cc1ccc(OC)cc1 | -22.4%
Fc1ccc(CSc2ccc3nnc(-c4cccs4)n3n2)cc1 | 17.1%
CCCCN(C)C(=O)c1cn(CC)c2nc(C)ccc2c1=O | -3.49%
CC(=O)Nc1ccc(S(=O)(=O)N2CCCC2)cc1 | 12.1%
Cc1sc2ncn(CC(=O)NCCCC(=O)N3CCN(c4ccccc4F)CC3)c(=O)c2c1C | -20.9%
CN1C(=O)C(C2c3ccccc3C(=O)N2Cc2ccccc2)C(=O)N(C)C1=O (centres unmarked) | 3.38%
CCNC(=O)CCn1nc(-c2ccc(Cl)cc2)c2ccccc2c1=O | -29%
COc1ccc(Cn2c(=O)[nH]c3cc(C(=O)Nc4ccccc4C)ccc32)cc1 | 2.66%
O=C(Nc1cccnc1)c1cccc(-c2cc3ccccc3oc2=O)c1 | 14.5%
O=[N+]([O-])c1ccccc1CN1CC=C(c2ccc(F)cc2)CC1 | -12.8%
CCOC(=O)C(CCCOc1ccc(C)cc1)C(=O)OCC | -8.52%
O=C(NCc1ccco1)c1ccc(F)c(S(=O)(=O)N2CCCCC2)c1 | -11.3%
Cl.OC(COCc1ccc(Cl)cc1)CN1CCCCC1 (centres unmarked) | -35.8%
Cc1cc(C)nc(NC(=O)CSc2nn(C)c(=S)s2)n1 | -0.37%
Cn1cc(/C=C2\SC(=S)N(NC(=O)c3ccccc3)C2=O)c2ccccc21 | 10.6%
